According to PubChem BioAssay AID1159580 (chemical genetic matrix, 2015):
Where “and” joins values, the source holds several entries; their conditions need not be identical. Equal values may be shown once. The campaign covered roughly 5,500 compounds. About 2,000 (36%) were called active. Roughly 18% stayed inconclusive and do not appear here. No stated cut-off is given here; in the data, active means normalized growth mostly below about 0.91 (no sharp cut-off); inconclusive means no clear call, values can overlap the other calls; inactive means mostly above about 0.92. Some of the results follow.

Experiment: chemical genetic growth profiling, strain panel (AID 1159580);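 further: tested at 20 µM; growth read once vehicle control cultures reached saturation at 30 °C; 1 = growth at the plate median or of vehicle wells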
Settings: S. cerevisiae deletion strains, growth OD

Measured: normalized growth

C=C[C@H]1CN2CC[C@H]1C[C@@H]2[C@H](O)c1ccnc2ccccc12
inactive: locus YAL013W, strain DEP1, stronger effect = lower value 1 | locus YAL021C, strain ccr4, stronger effect = lower value 1.01 | locus YAL026C, strain drs2, stronger effect = lower value 0.994 | locus YAL030W, strain snc1, stronger effect = lower value 0.999 | locus YBL061C, strain skt5, stronger effect = lower value 0.992 | locus YBR009C, strain hhf1, stronger effect = lower value 0.988 | locus YBR021W, strain FUR4, stronger effect = lower value 1.02 | locus YBR023C, strain chs3, stronger effect = lower value 0.981 | locus YBR171W, strain sec66, stronger effect = lower value 0.988 | locus YBR229C, strain ROT2, stronger effect = lower value 0.995 | locus YBR231C, strain swc5, stronger effect = lower value 0.989 | locus YBR279W, strain paf1, stronger effect = lower value 0.996 | locus YCL011C, strain gbp2, stronger effect = lower value 0.988 | locus YCL016C, strain dcc1, stronger effect = lower value 0.979 | locus YCL029C, strain bik1, stronger effect = lower value 0.973 | locus YCL069W, strain vba3, stronger effect = lower value 0.987 | locus YCR088W, strain abp1, stronger effect = lower value 0.994 | locus YDL005C, strain med2, stronger effect = lower value 0.975 | locus YDL035C, strain GPR1, stronger effect = lower value 1.02 | locus YDL040C, strain nat1, stronger effect = lower value 0.983 | locus YDL074C, strain BRE1, stronger effect = lower value 0.999 | locus YDL101C, strain DUN1, stronger effect = lower value 0.985 | locus YDL134C, strain PPH21, stronger effect = lower value 0.997 | locus YDL185W, strain tfp1, stronger effect = lower value 0.976 | locus YDL192W, strain arf1, stronger effect = lower value 0.98 | locus YDR001C, strain nth1, stronger effect = lower value 0.985 | locus YDR069C, strain doa4, stronger effect = lower value 0.996 | locus YDR101C, strain arx1, stronger effect = lower value 0.985 | locus YDR137W, strain rgp1, stronger effect = lower value 0.99 | locus YDR150W, strain NUM1, stronger effect = lower value 0.986 | locus YDR159W, strain sac3, stronger effect = lower value 1.02 | locus YDR162C, strain NBP2, stronger effect = lower value 0.988 | locus YDR195W, strain ref2 0.989 | locus YDR297W, strain sur2, stronger effect = lower value 1.01 | locus YDR318W, strain mcm21, stronger effect = lower value 0.985 | locus YDR334W, strain swr1, stronger effect = lower value 0.977 | locus YDR335W, strain msn5, stronger effect = lower value 0.99 | locus YDR388W, stronger effect = lower value 0.988 | locus YDR392W, strain spt3, stronger effect = lower value 0.973 | locus YDR502C, strain sam2, stronger effect = lower value 0.982 | locus YEL003W, strain gim4, stronger effect = lower value 0.989 | locus YEL037C, strain rad23, stronger effect = lower value 0.983 | locus YEL061C, strain CIN8 (second series), stronger effect = lower value 0.993 | locus YEL061C, strain CIN8, stronger effect = lower value 0.998 | locus YER015W, strain faa2, stronger effect = lower value 0.986 | locus YER016W, strain bim1, stronger effect = lower value 0.987 | locus YER110C, stronger effect = lower value 0.981 | locus YER111C, strain swi4, stronger effect = lower value 0.975 | locus YER155C, strain BEM2 (second series), stronger effect = lower value 0.972 | locus YER155C, strain BEM2, stronger effect = lower value 0.995 | locus YER167W, strain BCK2, stronger effect = lower value 1 | locus YFR010W, strain ubp6, stronger effect = lower value 0.999 | locus YGL078C, strain dbp3, stronger effect = lower value 1.01 | locus YGL086W, strain mad1, stronger effect = lower value 1.01 | locus YGL167C, strain pmr1, stronger effect = lower value 0.993 | locus YGL173C, strain kem1, stronger effect = lower value 0.981 | locus YGL227W, strain vid30, stronger effect = lower value 0.984 | locus YGL240W, strain doc1, stronger effect = lower value 0.986 | locus YGL248W, strain PDE1, stronger effect = lower value 0.994 | locus YGL253W, strain hxk2, stronger effect = lower value 0.994 | locus YGR078C, strain PAC10, stronger effect = lower value 0.988 | locus YGR135W, strain pre9, stronger effect = lower value 0.978 | locus YGR229C, strain SMI1, stronger effect = lower value 1.02 | locus YGR252W, strain gcn5, stronger effect = lower value 1.17 | locus YHR013C, strain ard1, stronger effect = lower value 0.962 | locus YHR027C, strain rpn1, stronger effect = lower value 0.992 | locus YHR030C, strain SLT2, stronger effect = lower value 0.994 and 0.988 | locus YHR079C, strain IRE1 (second series), stronger effect = lower value 0.979 | locus YHR079C, strain IRE1, stronger effect = lower value 1 | locus YHR094C, strain hxt1, stronger effect = lower value 0.97 | locus YHR129C, strain ARP1, stronger effect = lower value 0.989 | locus YHR142W, strain chs7, stronger effect = lower value 0.974 | locus YHR200W, strain rpn10, stronger effect = lower value 0.994 | locus YIL066C, strain RNR3, stronger effect = lower value 0.992 | locus YIL073C, strain SPO22, stronger effect = lower value 0.928 | locus YIL125W, strain kgd1, stronger effect = lower value 0.988 | locus YIR030C, strain dcg1, stronger effect = lower value 0.989 | locus YJL092W, strain hpr5, stronger effect = lower value 0.99 | locus YJL095W, strain BCK1 (second series), stronger effect = lower value 0.985 | locus YJL095W, strain BCK1, stronger effect = lower value 0.977 and 1 | locus YJL115W, strain asf1, stronger effect = lower value 0.972 | locus YJL129C, strain trk1, stronger effect = lower value 0.992 | locus YJL134W, strain LCB3, stronger effect = lower value 0.992 | locus YJL154C, strain vps35, stronger effect = lower value 0.971 | locus YJL164C, strain tpk1, stronger effect = lower value 0.987 | locus YJL166W, strain qcr8, stronger effect = lower value 1 | locus YJL168C, strain set2, stronger effect = lower value 0.983 | locus YJL187C, strain SWE1 (second series), stronger effect = lower value 0.956 | locus YJR043C, strain POL32, stronger effect = lower value 0.996 | locus YJR066W, strain TOR1, stronger effect = lower value 0.989 | locus YJR075W, strain HOC1, stronger effect = lower value 0.978
